The text below walks through data of PubChem BioAssay.

The source made the active and inactive calls.

Assay [1] is described as follows: small molecules captured by biotinylated probe aFSTL3 – biochemical, small-molecule microarray, fluorescence 635/667, stem cell growth factor project, primary screen (AID 1064).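 Further: measures binding of the biotinylated anti-FSTL3 antibody to printed compounds.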 The settings on record: higher = more signal.
Assay [2] can be described thus: binders from COS7 lysate, DM2A8 probe, primary screen, torsin A project, cell lysate, small-molecule microarray, fluorescence 635/667 (AID 1065). The settings on record: higher = more signal, COS7 lysate expressing mutant human TOR1A.
A short description of assay [3]: small molecules captured by biotinylated probe aFGF2 – biochemical, small-molecule microarray, fluorescence 635/667, stem cell growth factor project, primary screen (AID 1067).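 Further: measures binding of biotinylated aFGF2 protein to printed compounds on slides; z-score merges feature fluorescence and signal-to-noise across triplicate slides.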 The settings on record: higher = more signal.
A short description of assay [4]: small molecules captured by biotinylated probe aFGF10 – biochemical, small-molecule microarray, fluorescence 635/667, stem cell growth factor project, primary screen (AID 1071).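 Further: score merges 667 nm spot intensity and signal to noise from triplicate slides.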 The settings on record: higher = more signal.
The target of assay [5] is Neurogenic locus notch homolog protein 2 (Homo sapiens) (UniProt Q04721). Kind of assay: small molecules binding Notch2 protein – biochemical, small-molecule microarray, 635 nm fluorescence, stem cell growth factors, primary screen (AID 1073). The settings on record: higher = more signal.
Neurogenic locus notch homolog protein 2 (Homo sapiens), sequence (Q04721 whole entry, looked up, canonical isoform): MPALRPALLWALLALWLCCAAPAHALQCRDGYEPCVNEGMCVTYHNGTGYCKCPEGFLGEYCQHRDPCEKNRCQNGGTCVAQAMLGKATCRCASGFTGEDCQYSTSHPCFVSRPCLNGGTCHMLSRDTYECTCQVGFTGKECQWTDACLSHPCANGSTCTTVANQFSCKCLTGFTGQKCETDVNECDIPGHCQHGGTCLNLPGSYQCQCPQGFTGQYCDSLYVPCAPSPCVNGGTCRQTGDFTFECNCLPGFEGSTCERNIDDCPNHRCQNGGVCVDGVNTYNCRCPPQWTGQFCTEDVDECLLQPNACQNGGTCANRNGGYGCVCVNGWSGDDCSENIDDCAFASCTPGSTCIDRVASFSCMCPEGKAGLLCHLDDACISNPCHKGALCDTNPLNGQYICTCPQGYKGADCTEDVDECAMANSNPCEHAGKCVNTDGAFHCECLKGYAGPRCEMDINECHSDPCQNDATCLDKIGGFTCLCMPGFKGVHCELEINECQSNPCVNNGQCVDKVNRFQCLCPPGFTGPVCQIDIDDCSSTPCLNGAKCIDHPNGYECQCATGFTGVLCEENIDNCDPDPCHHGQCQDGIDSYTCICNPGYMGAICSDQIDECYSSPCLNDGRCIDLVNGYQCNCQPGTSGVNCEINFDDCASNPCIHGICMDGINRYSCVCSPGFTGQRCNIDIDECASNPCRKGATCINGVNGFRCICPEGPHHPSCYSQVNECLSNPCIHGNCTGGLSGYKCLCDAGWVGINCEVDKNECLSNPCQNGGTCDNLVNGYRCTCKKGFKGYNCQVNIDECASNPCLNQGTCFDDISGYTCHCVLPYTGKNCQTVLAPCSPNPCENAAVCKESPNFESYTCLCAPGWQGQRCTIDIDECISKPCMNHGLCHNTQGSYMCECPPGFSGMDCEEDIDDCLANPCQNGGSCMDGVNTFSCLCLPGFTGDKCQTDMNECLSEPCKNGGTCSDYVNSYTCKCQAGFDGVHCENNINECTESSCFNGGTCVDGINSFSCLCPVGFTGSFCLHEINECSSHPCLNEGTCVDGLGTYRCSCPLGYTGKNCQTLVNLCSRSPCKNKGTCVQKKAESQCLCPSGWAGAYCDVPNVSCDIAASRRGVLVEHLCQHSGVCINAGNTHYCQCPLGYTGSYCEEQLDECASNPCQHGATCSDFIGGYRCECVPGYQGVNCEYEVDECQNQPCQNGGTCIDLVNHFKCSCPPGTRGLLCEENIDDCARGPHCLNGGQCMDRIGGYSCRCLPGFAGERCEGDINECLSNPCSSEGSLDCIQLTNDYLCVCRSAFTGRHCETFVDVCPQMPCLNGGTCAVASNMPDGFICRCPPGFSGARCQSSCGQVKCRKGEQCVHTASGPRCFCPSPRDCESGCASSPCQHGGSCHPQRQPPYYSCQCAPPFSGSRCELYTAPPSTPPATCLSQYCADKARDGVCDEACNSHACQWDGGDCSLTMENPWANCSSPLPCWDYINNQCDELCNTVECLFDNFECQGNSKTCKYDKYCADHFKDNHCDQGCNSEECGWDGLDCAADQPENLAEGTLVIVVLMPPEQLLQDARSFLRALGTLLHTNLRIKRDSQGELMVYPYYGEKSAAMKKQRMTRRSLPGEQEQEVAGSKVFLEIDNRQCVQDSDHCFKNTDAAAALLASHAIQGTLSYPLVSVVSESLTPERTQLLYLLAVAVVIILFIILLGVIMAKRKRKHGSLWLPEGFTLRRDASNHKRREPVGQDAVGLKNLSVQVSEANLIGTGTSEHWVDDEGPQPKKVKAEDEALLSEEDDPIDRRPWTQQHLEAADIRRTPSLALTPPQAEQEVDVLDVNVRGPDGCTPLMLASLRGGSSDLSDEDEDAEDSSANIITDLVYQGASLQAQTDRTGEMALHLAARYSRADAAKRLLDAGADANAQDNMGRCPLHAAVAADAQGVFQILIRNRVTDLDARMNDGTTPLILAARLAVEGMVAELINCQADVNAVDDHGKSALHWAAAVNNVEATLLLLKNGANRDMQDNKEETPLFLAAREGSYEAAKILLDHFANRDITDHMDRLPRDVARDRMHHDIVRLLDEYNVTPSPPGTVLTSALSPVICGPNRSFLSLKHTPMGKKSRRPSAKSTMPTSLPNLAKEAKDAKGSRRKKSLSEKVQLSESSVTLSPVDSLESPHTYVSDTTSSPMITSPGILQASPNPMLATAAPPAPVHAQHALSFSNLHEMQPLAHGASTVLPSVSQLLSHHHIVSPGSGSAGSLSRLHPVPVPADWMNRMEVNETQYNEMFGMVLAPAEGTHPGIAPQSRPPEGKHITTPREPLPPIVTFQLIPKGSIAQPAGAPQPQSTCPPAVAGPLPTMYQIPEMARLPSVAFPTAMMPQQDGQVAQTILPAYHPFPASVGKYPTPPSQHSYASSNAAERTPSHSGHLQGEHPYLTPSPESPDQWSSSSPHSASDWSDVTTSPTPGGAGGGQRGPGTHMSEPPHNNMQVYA
The target in assay [6] is Pro-neuregulin-1, membrane-bound isoform (Homo sapiens) (UniProt Q02297). The assay is described as follows: small molecules binding neuregulin-1 protein – biochemical, small-molecule microarray, fluorescence 635/667, psychiatric disease protein project, primary screen (AID 1075).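 Further: score combines 667 nm spot fluorescence with signal to noise.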 The settings on record: NRG1 binding, 635 nm fluorescence, higher = more signal.
Assay [7] deals with Neuregulin-1 EGF-like domain. The assay is described as follows: small molecules binding NRG1 EGF domain – biochemical, small-molecule microarray, 635 nm fluorescence, primary screen (AID 1081).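 Further: binding of the protein to compounds printed on small-molecule microarray slides.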 The settings on record: higher = more signal.
Assay [8] is described as follows: FRG1 expression reporter modulators in myotubes – cell-based, C2C12 myotubes, firefly/Renilla luciferase, luminescence, FRG1 inhibition for FSHD, primary screen (AID 1084). The settings on record: FRG1 promoter luciferase, higher = more signal, called active from +8 up or from −8 down.
The nature of assay [9]: small molecules captured by biotinylated probe aFST – biochemical, small-molecule microarray, fluorescence 635/667, stem cell growth factor project, primary screen (AID 1086).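 Further: score merges 667 nm fluorescence with signal-to-noise of each printed compound spot.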 The settings on record: higher = more signal.
A short description of assay [10]: binders of probe aHhip on microarray, primary screen, stem cell growth factor project, biochemical, small-molecule microarray, fluorescence 635/667 (AID 1087).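 Further: score merges spot fluorescence at 667nm with spot signal to noise ratio.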 The settings on record: higher = more signal.
In assay [11] the test system is PRMT1 (protein arginine N-methyltransferase 1). Kind of assay: small molecules binding arginine methyltransferase PRMT1 – biochemical, small-molecule microarray, 635 nm fluorescence, primary screen (AID 1088).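 Further: binding of Prmt1 protein to compounds spotted on small-molecule microarray slides.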 The settings on record: higher = more signal.
The nature of assay [12]: growth effects on S. cerevisiae YJM789 – YJM789 clinical isolate, OD600, 24 h, basal, primary screen (AID 1089).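 Further: growth of clinical yeast isolate S. cerevisiae YJM 789 seeded 1000 cells per well; test concentration not given here.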 The settings on record: higher = more signal, called active from +8 up or from −8 down.
Assay [13] in a line: S. pombe growth modifiers, basal conditions – strain 972, OD600, 24 h, no modulator, primary screen (AID 1090).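 Further: basal condition with compound alone and no growth modifier present; test concentration not given here.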 The settings on record: S. pombe 972 growth, higher = more signal, called active from +8 up or from −8 down.
Assay [14] is described as follows: budding yeast growth modifiers under rapamycin – strain BY4716, OD600, 96 h, primary screen (AID 1091). Further: test concentration not given here. The settings on record: S. cerevisiae BY4716 + rapamycin, higher = more signal, called active from +8 up or from −8 down.
Assay [15] has as its target Torsin-1A-interacting protein 2 (Homo sapiens) (UniProt Q8NFQ8). Kind of assay: small molecules binding lysate-expressed LULL1 – cell lysate, human LULL1 lysate, 635/667 nm fluorescence, primary screen (AID 1092).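 Further: probe is lysate of COS7 cells overexpressing human LULL1; score merges per-feature 667 nm fluorescence with signal-to-noise.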 The settings on record: small-molecule microarray, hLULL1 lysate binding, 635 nm fluorescence; higher = more signal.
The nature of assay [16]: optical density change of DRC41 E. coli – strain DRC41, OD650, 24 h, E. coli filamentation project, primary screen (AID 1093).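 Further: MC1000 strain lacking acrAB efflux and sulA so SOS filamentation is blocked; test concentration not given here.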 The settings on record: E. coli DRC41 growth, higher = more signal, called active from +8 up or from −8 down.
Assay [17] can be described thus: probe aLefty2 binding to arrayed compounds – biochemical, biotinylated probe, 635/667 nm fluorescence, primary screen (AID 1094).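 Further: score merges spot fluorescence near 667 nm with spot signal-to-noise ratio.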 The settings on record: small-molecule microarray, higher = more signal.
In assay [18] the test system is Noggin (protein binding on small-molecule microarray). The assay is described as follows: small molecules binding Noggin protein – biochemical, 635/667 nm fluorescence, primary screen (AID 1095).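 Further: score merges 667 nm feature fluorescence with signal to noise over triplicate slides.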 The settings on record: 635 nm fluorescence, higher = more signal.
For assay [19], the target named is Neurogenic locus notch homolog protein 3 (Homo sapiens) (UniProt Q9UM47). Kind of assay: small molecules binding NOTCH3 protein – biochemical, 635/667 nm fluorescence, primary screen (AID 1096). The settings on record: small-molecule microarray, 635 nm fluorescence, higher = more signal.
Neurogenic locus notch homolog protein 3 (Homo sapiens), sequence (Q9UM47 whole entry, looked up): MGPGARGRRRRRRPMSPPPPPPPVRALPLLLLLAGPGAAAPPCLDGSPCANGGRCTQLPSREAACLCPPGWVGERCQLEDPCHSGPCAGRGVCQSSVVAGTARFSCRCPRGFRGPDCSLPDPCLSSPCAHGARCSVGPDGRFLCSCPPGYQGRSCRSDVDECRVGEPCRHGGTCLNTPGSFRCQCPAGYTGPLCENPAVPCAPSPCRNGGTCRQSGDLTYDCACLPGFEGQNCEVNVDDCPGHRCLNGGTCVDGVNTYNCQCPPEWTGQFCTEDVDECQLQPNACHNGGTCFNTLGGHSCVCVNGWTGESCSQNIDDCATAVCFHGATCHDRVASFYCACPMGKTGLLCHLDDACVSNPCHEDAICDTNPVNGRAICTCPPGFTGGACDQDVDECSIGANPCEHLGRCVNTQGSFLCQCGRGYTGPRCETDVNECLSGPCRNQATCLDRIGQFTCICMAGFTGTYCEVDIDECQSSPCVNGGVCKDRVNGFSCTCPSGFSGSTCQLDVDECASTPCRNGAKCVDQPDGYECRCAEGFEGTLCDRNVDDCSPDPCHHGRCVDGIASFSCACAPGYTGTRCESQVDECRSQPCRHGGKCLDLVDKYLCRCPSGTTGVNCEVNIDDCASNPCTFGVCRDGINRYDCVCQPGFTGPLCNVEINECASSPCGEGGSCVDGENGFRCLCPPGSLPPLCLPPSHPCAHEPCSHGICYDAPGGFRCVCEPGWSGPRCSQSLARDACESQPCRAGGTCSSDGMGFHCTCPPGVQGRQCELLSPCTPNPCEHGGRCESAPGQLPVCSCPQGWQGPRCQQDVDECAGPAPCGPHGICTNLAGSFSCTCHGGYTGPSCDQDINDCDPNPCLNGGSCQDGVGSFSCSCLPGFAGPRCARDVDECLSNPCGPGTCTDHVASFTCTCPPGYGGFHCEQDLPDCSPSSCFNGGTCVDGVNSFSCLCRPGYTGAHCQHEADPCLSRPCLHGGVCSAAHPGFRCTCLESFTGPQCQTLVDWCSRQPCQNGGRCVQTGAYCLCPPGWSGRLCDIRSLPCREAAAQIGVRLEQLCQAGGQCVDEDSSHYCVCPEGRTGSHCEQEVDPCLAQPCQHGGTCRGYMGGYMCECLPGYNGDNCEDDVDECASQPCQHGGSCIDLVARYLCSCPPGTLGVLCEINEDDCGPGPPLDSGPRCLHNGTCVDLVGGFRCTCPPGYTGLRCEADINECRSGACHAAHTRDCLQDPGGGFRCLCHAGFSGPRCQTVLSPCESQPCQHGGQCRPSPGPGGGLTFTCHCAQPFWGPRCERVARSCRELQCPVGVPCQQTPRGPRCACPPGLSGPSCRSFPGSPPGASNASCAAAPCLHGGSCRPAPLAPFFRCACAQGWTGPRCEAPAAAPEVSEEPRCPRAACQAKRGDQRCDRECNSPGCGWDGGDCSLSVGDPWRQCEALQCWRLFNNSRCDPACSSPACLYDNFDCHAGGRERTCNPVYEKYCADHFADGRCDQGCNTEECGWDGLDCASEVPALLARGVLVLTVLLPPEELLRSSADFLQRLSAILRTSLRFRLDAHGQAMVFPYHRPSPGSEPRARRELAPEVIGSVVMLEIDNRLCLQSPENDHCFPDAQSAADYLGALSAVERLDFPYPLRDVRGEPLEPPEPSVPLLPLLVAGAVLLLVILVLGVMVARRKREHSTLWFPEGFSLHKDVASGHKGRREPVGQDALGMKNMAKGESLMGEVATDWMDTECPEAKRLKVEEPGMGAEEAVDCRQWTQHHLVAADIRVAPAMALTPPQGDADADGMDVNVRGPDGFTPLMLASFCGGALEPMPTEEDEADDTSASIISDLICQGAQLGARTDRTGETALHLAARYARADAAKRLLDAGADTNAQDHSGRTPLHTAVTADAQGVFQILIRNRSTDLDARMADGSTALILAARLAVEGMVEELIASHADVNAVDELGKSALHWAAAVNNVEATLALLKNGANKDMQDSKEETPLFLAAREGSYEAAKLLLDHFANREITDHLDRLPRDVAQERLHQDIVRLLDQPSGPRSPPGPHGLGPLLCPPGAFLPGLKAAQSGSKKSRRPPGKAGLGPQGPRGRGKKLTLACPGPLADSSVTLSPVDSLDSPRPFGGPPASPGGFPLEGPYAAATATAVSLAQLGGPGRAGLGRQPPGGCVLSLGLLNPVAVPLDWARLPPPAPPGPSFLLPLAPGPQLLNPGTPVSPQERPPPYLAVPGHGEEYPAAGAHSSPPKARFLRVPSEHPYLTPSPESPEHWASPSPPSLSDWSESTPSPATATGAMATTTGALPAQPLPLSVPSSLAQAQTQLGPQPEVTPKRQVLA
Assay [20] is described as follows: probe aEGFR binding to arrayed compounds – biochemical, biotinylated probe, 635/667 nm fluorescence, primary screen (AID 1097).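 Further: probe is a biotinylated anti-EGFR antibody binding compounds printed on slides; score combines fluorescence near 667 nm and signal to noise of each spot.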 The settings on record: small-molecule microarray, higher = more signal.

Consider `O=C1C2C=CC(C(O)c3c(F)cccc3Cl)N(Nc3ccccc3)C2C(=O)N1c1ccccc1` (stereo not given), for which the composite z-score in assay [1] is -0.0072; in [2], -0.0274; in [3] it was 0.0363; in [4], 0.354; in assay [5], 1.7; in assay [6], 1.86. Further, the composite z-score in assay [7] was 1.25; in assay [9] it was 1.09; in [10] it was -0.359; in [11] it was 1.56; in [15], 3.43; in [17] it was 0.0313. In addition, the composite z-score in [18] was 0.461; in [19], 1.04; in [20], -0.0251. Further, the z-score is -3.84 (inactive) in assay [8]; 0.269 (inactive) in [12]; 0.211 (inactive) in [13]; 0.395 (inactive) in assay [14]; 0.063 (inactive) in assay [16].
Consider `CCOC(=O)C[C@H]1[C@H](OC(=O)Cc2ccc3c(c2)OCO3)[C@@H](NC(=O)c2ccc(-c3ccccc3)cc2)c2cc(OCCCO)ccc2N1C(=O)Cc1ccc(OC)cc1`, for which the composite z-score in assay [1] was -0.429; in assay [2], 0.816; in assay [3], -0.0636; in [4], 0.412; in assay [5], 0.819; in assay [6], 0.337. The composite z-score is 0.269 in [7]; 0.339 in assay [9]; -0.415 in assay [10]; 0.81 in assay [11]; 0.826 in [15]; 0.0163 in assay [17]. Also, the composite z-score was 0.185 in [18], 0.921 in assay [19] and 0.0881 in [20]. The z-score is -3.25 (inactive) in assay [8]; -1.32 (inactive) in assay [12]; -1.09 (inactive) in [13]; 0.105 (inactive) in assay [14]; 1.09 (inactive) in [16].
Regarding `CCOC(=O)C1=CCC(c2ccc(C)cc2)N(S(=O)(=O)c2ccc(C)cc2)C1` (stereo not given), the composite z-score is 0.464 in assay [1]; -0.0577 in assay [2]; -0.0499 in assay [3]; 0.101 in [4]; 0.255 in assay [5]; 0.38 in assay [6]. For the same molecule, the composite z-score in assay [7] is 0.923; in assay [9] it was 0.261; in [10], -0.0994; in [11], 0.329; in assay [15] it was 1.69; in assay [17] it was 0.0283. In addition, the composite z-score is -0.0866 in [18], 0.234 in assay [19] and -0.121 in assay [20]. For the same molecule, the z-score in [8] is -4.43 (inactive); in assay [12], 0.564 (inactive); in [13] it was 1.59 (inactive); in [14] it was 2.26 (inactive); in assay [16] it was -0.422 (inactive).
`CC(C)[C@@H](CO)NC(=O)[C@H]1[C@@H](c2ccccc2)N(c2ccccc2)O[C@@H]1C`: the composite z-score in assay [1] was -0.5; in assay [2], -0.245; in [3] it was -0.143; in assay [4], 0.439; in assay [5] it was -0.208; in assay [6], -0.0453. Further, the composite z-score in assay [7] is 0.396; in [9], -0.0238; in [10], -0.0237; in assay [11] it was -0.159; in assay [15], 1.02; in assay [17], -0.193. In addition, the composite z-score was 0.171 in assay [18], -0.271 in assay [19] and -0.177 in assay [20]. Further, the z-score was -0.579 (inactive) in assay [8]; -0.0247 (inactive) in [12]; -0.207 (inactive) in assay [13]; 0.072 (inactive) in [14]; 1.08 (inactive) in assay [16].
In the case of `O=C1O[C@H](c2ccccc2)[C@H](c2ccccc2)N2[C@H]1[C@@H](C(=O)O)[C@]1(C(=O)Nc3ccc(C#CC4=CCCCC4)cc31)[C@H]2c1ccccc1OCCO`, the composite z-score in assay [1] is 0.943; in assay [2] it was 0.914; in [3] it was -0.0885; in [4], 0.729; in assay [5] it was 1.01; in assay [6], 1.69. Also, the composite z-score in [7] stood at 0.994; in assay [9], 0.792; in assay [10] it was 1.13; in assay [11], 1.53; in [15] it was 3.1; in assay [17], 0.196. Besides, the composite z-score in [18] was 1.05; in assay [19], 0.941; in assay [20], -0.313. In addition, the z-score is 0.755 (inactive) in [8]; 1.07 (inactive) in assay [12]; 1.1 (inactive) in [13]; -1.55 (inactive) in assay [14]; -0.273 (inactive) in [16].
